The results in this text go back to ChEMBL document CHEMBL5724796, “Tm Shift (DSF) assay results for EUbOPEN Chemogenomics Library” (2024).

Where “and” joins values, the source holds several entries; their conditions need not be identical. Equal entries are not always repeated.

In this experiment the target is T1, Transcription intermediary factor 1-alpha (Homo sapiens) (UniProt O15164).
T1 sequence (whole entry): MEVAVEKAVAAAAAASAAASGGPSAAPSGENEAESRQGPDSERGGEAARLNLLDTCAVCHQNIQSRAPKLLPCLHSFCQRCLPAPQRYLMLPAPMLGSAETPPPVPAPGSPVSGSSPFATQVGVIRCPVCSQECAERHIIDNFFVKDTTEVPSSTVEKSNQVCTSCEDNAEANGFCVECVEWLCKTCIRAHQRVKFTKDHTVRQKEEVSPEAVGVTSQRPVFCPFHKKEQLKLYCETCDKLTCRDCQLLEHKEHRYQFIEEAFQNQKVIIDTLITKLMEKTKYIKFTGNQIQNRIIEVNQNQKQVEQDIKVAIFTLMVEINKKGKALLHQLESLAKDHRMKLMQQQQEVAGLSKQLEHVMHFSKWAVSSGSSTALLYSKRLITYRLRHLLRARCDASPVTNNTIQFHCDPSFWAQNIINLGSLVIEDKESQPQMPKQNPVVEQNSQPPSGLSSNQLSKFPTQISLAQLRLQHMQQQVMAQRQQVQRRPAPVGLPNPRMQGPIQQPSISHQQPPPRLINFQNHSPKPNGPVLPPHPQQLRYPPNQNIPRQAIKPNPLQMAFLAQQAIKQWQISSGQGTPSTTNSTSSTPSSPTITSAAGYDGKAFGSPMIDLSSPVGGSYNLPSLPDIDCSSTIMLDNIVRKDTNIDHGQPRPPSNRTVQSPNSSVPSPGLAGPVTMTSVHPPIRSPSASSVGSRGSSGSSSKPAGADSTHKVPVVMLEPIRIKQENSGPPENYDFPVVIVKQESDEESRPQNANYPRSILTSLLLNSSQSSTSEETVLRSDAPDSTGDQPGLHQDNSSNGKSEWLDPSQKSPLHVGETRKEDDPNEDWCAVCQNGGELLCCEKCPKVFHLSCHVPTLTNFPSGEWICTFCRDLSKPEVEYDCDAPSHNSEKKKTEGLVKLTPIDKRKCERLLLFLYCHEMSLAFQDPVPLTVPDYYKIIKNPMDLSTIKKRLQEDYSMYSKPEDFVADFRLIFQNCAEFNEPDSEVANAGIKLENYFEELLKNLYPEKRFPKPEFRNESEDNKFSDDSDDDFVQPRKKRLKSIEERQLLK
The note with it: Compound concentration 20.0 uM.
Consider `CC(C)(C)NS(=O)(=O)c1ccc(NC(=O)[C@H](Cc2ccccc2)NC(=O)c2ccc(F)cc2)cc1`, for which the ΔTm is -0.1 °C.

Consider `CC(C)(C)OC(=O)NCCCCCN(CCc1ccccc1)C(=O)n1cc(-c2ccc(OC(F)(F)F)cc2)nn1`, for which the ΔTm came to 0.4 °C.

Take `O=C(CN1CCN(c2ccc(F)cn2)CC1)Nc1nc2c(s1)CCCC2`: the ΔTm was -2.28 °C.

`C[C@H](Nc1cc(Cl)nc2c1cnn2[C@@H]1O[C@H](COP(=O)(O)CP(=O)(O)O)[C@@H](O)[C@H]1O)c1ccccc1F`: the ΔTm is -0.82 °C.

Consider `OC[C@H]1O[C@@H](c2ccc(F)c(Cc3cc4ccccc4s3)c2)[C@H](O)[C@@H](O)[C@@H]1O`, for which the ΔTm is -0.42 °C.

Take `CCn1ncc2c(NC3CCOCC3)c(-c3nnc(Cc4sc(C)nc4C)o3)cnc21`: the ΔTm amounted to 0.22 °C.

For `O=c1[nH][nH]c(=O)c2cc(OCc3ccccc3F)ccc12`, the ΔTm is 0 °C.

Regarding `Cc1cc(Cl)cc(-c2c3sc(CN4C(=O)C5C(C4=O)C5(C)C)cc3nn2C)c1OC1CCNCC1` (centres undefined), the ΔTm was -1.23 °C.

Regarding `COc1cc(C(=O)NCC2(N(C)C)CCCC2)cc(OC)c1OCc1ccccc1`, the ΔTm amounted to 3.25 °C.

As to `CNC(=O)N1CCc2c(c(N3CCCc4cc(-c5cnn(C)c5)c(C(F)F)cc43)nn2C2CCOCC2)C1`, the ΔTm is -2.05 °C.

Turning to `Nc1ccccc1NC(=O)c1ccc(CNc2nccc(-c3cccnc3)n2)cc1`, the ΔTm was -0.03 °C.

As to `CCCCCCCCCCCCCCCCNNC(=O)c1cccs1`, the ΔTm is -0.93 °C.

In the case of `CN1CCN2c3c(cccc31)[C@@H]1CN(CCCC(=O)c3ccc(F)cc3)CC[C@@H]12`, the ΔTm stood at 0.32 °C.

Turning to `Cn1ncc(-c2nn(C)c3ncnc(N4CCC4)c23)c1-c1ccc(C(F)(F)F)cc1`, the ΔTm is -2.31 °C.

With `COc1cc2c(NC3CCN(C)CC3)cc(-c3ccc(C)o3)nc2cc1OCCCN1CCCC1`, the ΔTm is -0.54 °C.

Turning to `O=C(NCCCc1ccccc1)c1cccc(-c2cc(O)c3ncccc3c2)c1`, the ΔTm was found to be 0.72 °C.

`N=C(N)SCc1ccc(CN2C(=O)C(=O)c3cc(Br)cc(Br)c32)cc1`: the ΔTm came to 0 °C.

Consider `O=C(C[C@@H](C(F)F)n1ccc(F)n1)N1CCC(O)(Cn2cnc3c(cnn3-c3ccc(F)cc3)c2=O)CC1`, for which the ΔTm is 1.94 °C.

Regarding `Cc1c(CN2CCC(Nc3ncnc4sc(CC(F)(F)F)cc34)CC2)ccc2[nH]c(C#N)cc12`, the ΔTm was determined as 0.71 °C.

Take `N#Cc1ccc(-c2c3n(c4cccnc24)CCN(C2CC2)C3=O)cc1F`: the ΔTm was 0.73 °C.

As to `COc1cc2c(NC3CCN(C4CCCCC4)CC3)nc(N3CCCN(C(C)C)CC3)nc2cc1OCCCN1CCCCC1`, the ΔTm amounted to 0.36 °C.

Regarding `CC(C)NCC(O)COC(Cn1c2ccccc2c2ccccc21)Cn1c2ccccc2c2ccccc21` (centres undefined), the shift in melting temperature (ΔTm) is -3.49 °C.

Turning to `N#Cc1ccc(-c2csc(NN=C3CCCC3)n2)cc1`, the ΔTm was -1.63 °C.

On to `O=C(NC[C@H](O)CN1CCc2ccccc2C1)c1cc(NC2COC2)ncn1`, for which the ΔTm is -0.84 °C.

With `CC(C)c1ccc(-c2cc(=O)c3ccccc3o2)cc1`, the ΔTm is -0.62 °C.

`CC(C)NC(=O)c1ccc(OC(F)F)c(OCC2CC2)c1`: the ΔTm turned out to be 1.71 °C.

`O=C(C1CC1)N1CC[C@@H](Cc2n[nH]c(=O)n2-c2ccc(-c3ccc4occc4c3)cc2)C1`: the ΔTm was -1.14 °C and -0.89 °C.

Turning to `CCCCCCCCCCCCCC(=S)NCCCC[C@H](NC(=O)OCc1ccccc1)C(=O)Nc1ccccc1`, the ΔTm turned out to be 1.92 °C.

In the case of `CCNC(=O)c1noc(-c2cc(C(C)C)c(O)cc2O)c1-c1ccc(CN2CCOCC2)cc1`, the ΔTm turned out to be 0.38 °C.

Consider `Cn1ncc2c(-c3c(-c4ccc(F)cn4)nn4c3COC(C)(C)C4)ccnc21`, for which the ΔTm was -1.33 °C.

For `CCCCNc1cc(C(=O)O)cc(S(N)(=O)=O)c1Oc1ccccc1`, the ΔTm was determined as 0.82 °C.

For `CN(C)CCCCC(=O)Nc1ccc(NC(=S)NC(=O)c2ccc(C(C)(C)C)cc2)cc1`, the ΔTm was -0.79 °C.

For `CC(C)C(=O)c1c(C(C)C)nn2ccccc12`, the ΔTm turned out to be 0.7 °C.

On to `Cc1nn(CC(F)(F)F)cc1Nc1ncc(Br)c(NCc2ccc(S(N)(=O)=O)cc2)n1`, for which the ΔTm was 1.38 °C.

Consider `NS(=O)(=O)OC[C@H]1C[C@@H](Nc2ncncc2C(=O)c2ccn(Cc3cccc(Br)c3)n2)C[C@@H]1O`, for which the ΔTm is -1.07 °C.

For `Cc1ncc(Cl)cc1NCc1ccc(C(=O)N[C@@H](CC2CCCC2)C(=O)NC2CC2)s1`, the ΔTm stood at 2.21 °C.

Take `Cc1noc(C)c1-c1cc(Cl)c(Nc2ccccc2C(=O)O)c(Cl)c1`: the ΔTm was -1.42 °C.

Take `CC(=O)NCC(=O)N1CCC[C@@H]1B(O)O`: the ΔTm stood at 0.93 °C.

Regarding `C[C@@H](Nc1nc2c(cnn2C2CCCC2)c(=O)[nH]1)C(=O)N1CC[C@H](F)C1`, the ΔTm stood at 0.97 °C.

Broadly, the ΔTm is the change in melting temperature against a reference sample.
